In PubChem BioAssay:
Calls of active or inactive are those of the source.

Experiments:
[1] = tested on: Plasmodium falciparum Sir2 (PF13_0152, Sir2A); assay: Plasmodium falciparum Sir2A binding compounds – biochemical, small-molecule microarray, 635 nm fluorescence, primary screen (AID 1098); conditions: fluorescence 635 nm, higher = more signal;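 further: score merges spot fluorescence intensity with its signal-to-noise ratio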
[2] = probe aDKK1 binding to arrayed compounds – biochemical, biotinylated probe, 635/667 nm fluorescence, primary screen (AID 1099); conditions: small-molecule microarray, higher = more signal;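 further: score merges 667nm spot fluorescence with signal to noise across triplicate slides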
[3] = probe aCHRDL2 binding to arrayed compounds – biochemical, biotinylated probe, 635/667 nm fluorescence, primary screen (AID 1100); conditions: small-molecule microarray, higher = more signal
[4] = change in splice reporter luminescence, either direction, cell-based, HEK293, spliceosome inhibition project, primary screen (AID 1101); conditions: HEK293 splicing luciferase reporter, 24 h, higher = more signal, called active from +8 up or from −8 down;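 further: HEK293 cells carrying a splicing-competent luciferase reporter gene; test concentration not given here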
[5] = biological target: Fibroblast growth factor 10 (Homo sapiens) (UniProt O15520); assay: compounds binding fibroblast growth factor 10 – biochemical, small-molecule microarray, 635 nm fluorescence, primary screen (AID 1102); conditions: FGF10 binding, fluorescence 635 nm, higher = more signal
[6] = tested on: glycogen synthase kinase-3 (GSK3A per assay name; protocol says GSK3B); assay: compounds binding glycogen synthase kinase-3 – biochemical, small-molecule microarray, 635 nm fluorescence, GSK3A, primary screen (AID 1103); conditions: fluorescence 635 nm, higher = more signal; further: the record names both GSK3A and GSK3B
[7] = biological target: Epidermal growth factor receptor (Homo sapiens) (UniProt P00533); assay: compounds binding epidermal growth factor receptor – biochemical, small-molecule microarray, 635 nm fluorescence, primary screen (AID 1104); conditions: EGFR binding, higher = more signal;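 further: score merges 667 nm emission intensity with spot signal to noise over triplicate slides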
[8] = biological target: Follistatin-related protein 3 (Homo sapiens) (UniProt O95633); assay: compounds binding follistatin-related protein 3 – biochemical, small-molecule microarray, 635 nm fluorescence, primary screen (AID 1105); conditions: FSTL3 binding, higher = more signal;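 further: score merges emission near 667 nm and signal to noise per printed spot across three slides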
[9] = biological target: Dickkopf-related protein 1 (Homo sapiens) (UniProt O94907); assay: small molecules binding DKK1 protein – biochemical, small-molecule microarray, 635 nm fluorescence scan, primary screen (AID 1106); conditions: higher = more signal;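 further: score merges emission near 667 nm with signal to noise over three replicate slides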
[10] = tested on: Inhibin beta A chain (activin A); assay: small molecules binding activin A – biochemical, small-molecule microarray, 635 nm fluorescence scan, primary screen (AID 1107); conditions: INHBA, higher = more signal;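 further: mouse activin A protein probed at 4.33 µg/mL on printed slides; score merges bound-protein fluorescence near 667 nm with spot signal-to-noise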
[11] = tested on: Human papillomavirus type 1a protein E7 (residues 44-93); assay: small molecules binding HPV E7 44-93 – biochemical, small-molecule microarray, residues 44-93, 635 nm fluorescence, primary screen (AID 1108); conditions: fluorescence 635 nm, higher = more signal;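 further: E7 fragment applied at 1 µg/mL in TBST for 1 h at 4 C; score combines spot fluorescence with its signal to noise ratio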
[12] = hepatitis C replication reporter changes, two-sided – Huh7 cells, luciferase reporter, HCV replication inhibitor project, primary screen (AID 1109); conditions: Huh7 HCV replicon luciferase reporter, 48 h; higher = more signal;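 further: huh7 hepatoma cells harbouring a luciferase neomycin HCV replicon reporter; luciferase luminescence as measure of HCV replicon replication; test concentration not given here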
[13] = biological target: Left-right determination factor 2 (Homo sapiens) (UniProt O00292); assay: small molecules binding LEFTY2 protein – biochemical, small-molecule microarray, 635 nm fluorescence scan, primary screen (AID 1110); conditions: higher = more signal
[14] = biological target: Calmodulin-1 (Homo sapiens) (UniProt P0DP23); assay: small molecules binding calmodulin-1 with EGTA – biochemical, small-molecule microarray, Cy5-labelled CALM1, profiling panel (AID 1111); conditions: Cy5-CALM1 binding fluorescence, higher = more signal;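 further: labelled calmodulin applied in Tris saline Tween buffer holding calcium plus EGTA and DTT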
[15] = biological target: Calmodulin-1 (Homo sapiens) (UniProt P0DP23); assay: small molecules binding Ca-loaded calmodulin-1 – biochemical, small-molecule microarray, Cy5-labelled CALM1, plus calcium, artefact control for SMM control-protein annotation, profiling panel (AID 1112); conditions: Cy5-CALM1 binding fluorescence, higher = more signal;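 further: score merges spot fluorescence with signal to noise from triplicate slides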
[16] = probe aWnt5a binding to arrayed compounds – biochemical, biotinylated probe, 635/667 nm fluorescence, primary screen (AID 1113); conditions: small-molecule microarray, higher = more signal;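 further: score merges 667 nm fluorescence intensity with signal-to-noise per printed feature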
[17] = probe aShh binding to arrayed compounds – biochemical, biotinylated probe, 635/667 nm fluorescence, primary screen (AID 1114); conditions: small-molecule microarray, higher = more signal;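 further: probe is biotin-labelled aShh protein from a stem cell growth factor screen; measures binding of labelled protein to compounds printed on the slide; score merges feature fluorescence at 667 nm with signal-to-noise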
[18] = probe aNog binding to arrayed compounds – biochemical, biotinylated probe, 635/667 nm fluorescence, primary screen (AID 1115); conditions: small-molecule microarray, higher = more signal;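 further: probe is biotinylated aNog protein used at 0.15 µg/mL for 1 h at 4 C; z-score combines 667 nm fluorescence of each spot with its signal to noise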
[19] = biological target: Torsin-1A-interacting protein 1 (Homo sapiens) (UniProt Q5JTV8); assay: compound microarray binding of lysate hLAP1 – cell lysate, small-molecule microarray, COS7 lysate, 635/667 nm fluorescence, primary screen (AID 1116); conditions: 635 nm fluorescence, higher = more signal
[20] = biological target: Alpha-bungarotoxin (Bungarus multicinctus) (UniProt P60615); assay: compounds binding labelled alpha-BTX control protein – biochemical, small-molecule microarray, Alexa647 label, 635/667 nm fluorescence, artefact control for SMM control protein annotation, profiling panel (AID 1117); conditions: alpha-BTX-A647 binding fluorescence, higher = more signal
Alpha-bungarotoxin (Bungarus multicinctus), sequence (P60615 whole entry, looked up): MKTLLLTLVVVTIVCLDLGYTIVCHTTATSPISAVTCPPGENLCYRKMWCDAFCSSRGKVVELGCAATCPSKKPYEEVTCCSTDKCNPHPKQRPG

Follistatin-related protein 3 (Homo sapiens), sequence (O95633 whole entry, looked up): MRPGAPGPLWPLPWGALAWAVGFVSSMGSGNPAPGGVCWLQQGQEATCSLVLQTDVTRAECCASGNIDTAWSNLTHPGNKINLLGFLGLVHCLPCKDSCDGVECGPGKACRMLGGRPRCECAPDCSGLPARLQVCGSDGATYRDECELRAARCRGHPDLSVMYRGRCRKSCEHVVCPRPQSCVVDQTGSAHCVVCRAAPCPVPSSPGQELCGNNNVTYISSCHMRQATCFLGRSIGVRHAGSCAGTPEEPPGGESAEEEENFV
Dickkopf-related protein 1 (Homo sapiens), sequence (O94907 whole entry, looked up): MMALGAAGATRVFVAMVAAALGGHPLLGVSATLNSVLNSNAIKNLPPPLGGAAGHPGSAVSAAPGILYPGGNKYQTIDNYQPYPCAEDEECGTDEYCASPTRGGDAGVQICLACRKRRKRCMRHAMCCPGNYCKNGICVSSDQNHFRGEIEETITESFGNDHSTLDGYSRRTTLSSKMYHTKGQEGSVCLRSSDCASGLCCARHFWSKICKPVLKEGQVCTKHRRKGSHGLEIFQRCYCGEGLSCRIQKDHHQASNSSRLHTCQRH
Left-right determination factor 2 (Homo sapiens), sequence (O00292 whole entry, looked up): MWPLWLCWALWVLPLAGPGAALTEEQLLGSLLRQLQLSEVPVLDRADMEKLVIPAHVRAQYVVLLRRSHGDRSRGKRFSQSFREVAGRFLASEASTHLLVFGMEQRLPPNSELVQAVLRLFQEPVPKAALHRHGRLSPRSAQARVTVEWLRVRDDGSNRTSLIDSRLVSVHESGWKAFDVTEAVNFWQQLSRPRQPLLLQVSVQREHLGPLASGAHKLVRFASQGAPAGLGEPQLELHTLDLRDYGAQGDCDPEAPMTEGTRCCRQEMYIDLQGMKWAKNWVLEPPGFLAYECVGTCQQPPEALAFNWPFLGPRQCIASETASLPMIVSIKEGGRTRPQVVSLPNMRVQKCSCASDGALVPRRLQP
Fibroblast growth factor 10 (Homo sapiens), sequence (O15520 whole entry, looked up): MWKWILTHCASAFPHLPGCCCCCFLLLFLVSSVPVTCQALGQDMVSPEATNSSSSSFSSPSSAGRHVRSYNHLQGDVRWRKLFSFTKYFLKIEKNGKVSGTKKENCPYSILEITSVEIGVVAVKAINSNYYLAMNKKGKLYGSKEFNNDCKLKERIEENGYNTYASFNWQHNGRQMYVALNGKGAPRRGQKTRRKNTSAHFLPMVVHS
Torsin-1A-interacting protein 1 (Homo sapiens), sequence (Q5JTV8 whole entry, looked up): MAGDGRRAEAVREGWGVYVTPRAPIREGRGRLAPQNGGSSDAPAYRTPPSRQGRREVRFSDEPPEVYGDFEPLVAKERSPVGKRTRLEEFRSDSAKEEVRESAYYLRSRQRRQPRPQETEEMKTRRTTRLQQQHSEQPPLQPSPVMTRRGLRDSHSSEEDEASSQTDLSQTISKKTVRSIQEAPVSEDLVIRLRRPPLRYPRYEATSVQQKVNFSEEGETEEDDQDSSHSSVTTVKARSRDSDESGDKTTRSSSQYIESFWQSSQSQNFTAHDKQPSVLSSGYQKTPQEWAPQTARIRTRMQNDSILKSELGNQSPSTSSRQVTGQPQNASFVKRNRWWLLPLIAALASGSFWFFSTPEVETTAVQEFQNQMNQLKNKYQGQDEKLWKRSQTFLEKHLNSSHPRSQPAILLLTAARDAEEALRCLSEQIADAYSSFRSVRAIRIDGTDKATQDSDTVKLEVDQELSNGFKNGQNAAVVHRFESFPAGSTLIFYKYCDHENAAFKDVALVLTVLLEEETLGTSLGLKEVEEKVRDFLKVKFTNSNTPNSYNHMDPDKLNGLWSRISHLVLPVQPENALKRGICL
Epidermal growth factor receptor (Homo sapiens), sequence (P00533 whole entry, looked up): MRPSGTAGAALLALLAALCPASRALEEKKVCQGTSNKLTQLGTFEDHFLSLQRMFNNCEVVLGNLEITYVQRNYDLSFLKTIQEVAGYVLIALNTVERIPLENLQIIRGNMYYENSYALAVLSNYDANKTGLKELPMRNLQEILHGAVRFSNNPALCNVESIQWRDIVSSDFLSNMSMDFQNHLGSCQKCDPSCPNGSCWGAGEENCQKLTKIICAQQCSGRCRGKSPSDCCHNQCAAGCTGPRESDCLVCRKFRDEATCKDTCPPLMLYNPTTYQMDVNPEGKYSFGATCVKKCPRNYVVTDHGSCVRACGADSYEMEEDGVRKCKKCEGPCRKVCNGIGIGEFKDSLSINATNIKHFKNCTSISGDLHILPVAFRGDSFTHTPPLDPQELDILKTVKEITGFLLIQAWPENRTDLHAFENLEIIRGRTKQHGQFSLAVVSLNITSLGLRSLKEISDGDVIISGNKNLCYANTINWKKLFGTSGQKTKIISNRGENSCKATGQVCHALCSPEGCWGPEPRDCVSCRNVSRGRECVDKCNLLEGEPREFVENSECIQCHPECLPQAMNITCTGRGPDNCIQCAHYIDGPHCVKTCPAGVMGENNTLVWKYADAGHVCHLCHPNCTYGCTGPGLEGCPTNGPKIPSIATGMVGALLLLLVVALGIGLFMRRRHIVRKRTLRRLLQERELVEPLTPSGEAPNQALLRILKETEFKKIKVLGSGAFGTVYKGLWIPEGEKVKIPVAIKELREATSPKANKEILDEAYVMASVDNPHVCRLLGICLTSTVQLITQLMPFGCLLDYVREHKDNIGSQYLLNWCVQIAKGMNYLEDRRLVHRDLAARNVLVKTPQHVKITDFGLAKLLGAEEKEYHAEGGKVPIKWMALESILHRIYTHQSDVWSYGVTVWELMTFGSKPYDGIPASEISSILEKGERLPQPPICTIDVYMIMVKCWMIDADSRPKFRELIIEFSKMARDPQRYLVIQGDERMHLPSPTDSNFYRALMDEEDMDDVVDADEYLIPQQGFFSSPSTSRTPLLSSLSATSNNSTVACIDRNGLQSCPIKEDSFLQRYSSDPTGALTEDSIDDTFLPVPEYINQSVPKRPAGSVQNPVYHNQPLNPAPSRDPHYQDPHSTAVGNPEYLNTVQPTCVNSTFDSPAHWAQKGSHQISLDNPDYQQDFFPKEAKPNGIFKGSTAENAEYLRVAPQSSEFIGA

Compound | composite z-score [1] | composite z-score [2] | composite z-score [3] | z-score [4] | composite z-score [5] | composite z-score [6] | composite z-score [7] | composite z-score [8] | composite z-score [9] | composite z-score [10] | composite z-score [11] | z-score [12] | composite z-score [13] | composite z-score [14] | composite z-score [15] | composite z-score [16] | composite z-score [17] | composite z-score [18] | composite z-score [19] | composite z-score [20]
COC(=O)[C@@]1(Cc2ccccc2)[C@@H]2C(=CC(=O)[C@H]2CC(=O)C(=O)N(C)C)CN1C(=O)c1ccccc1 | 0.971 | 1.08 | 1.17 | 2.93 (inactive) | 0.473 | 0.982 | 0.159 | 0.471 | -0.465 | 1.25 | 0.883 | -2.36 | 0.25 | 1.31 | 0.477 | 0.188 | 0.21 | 1.46 | 0.275 | 0.409
COCCOC(=O)N1C(=O)[C@@]2(c3cc(C#Cc4ccc(OC)cc4)ccc31)[C@H](C(=O)Nc1nc3ccccc3s1)[C@H]1C(=O)O[C@H](c3ccccc3)[C@H](c3ccccc3)N1[C@@H]2c1ccc(OCCO)cc1 | 0.557 | -0.135 | -0.571 | -0.653 (inactive) | 1.37 | 1.28 | 0.654 | 1.38 | 0.901 | 0.0865 | 1.17 | -2.19 | 0.785 | 0.762 | -0.621 | -0.0704 | -0.223 | -0.268 | 0.179 | 1
CCCNC(=O)[C@@H]1c2ccccc2C(=O)N(C(C)C)[C@H]1c1ccc(CO)cc1 | 0.32 | 0.02 | 0.933 | 0.844 (inactive) | -0.342 | -0.307 | -0.87 | -0.961 | -0.375 | 0.534 | 0.123 | -0.362 | -0.378 | -0.193 | 0.0439 | -0.104 | 0.0062 | -0.287 | 0.625 | -0.182
O=C1OCC=C[C@H]2OC34C=CCN(Cn5nnc6ccccc65)C(=O)[C@H]3N(CCCO)C(=O)[C@@H]4[C@@H]12 (stereo not given in full) | -0.0241 | -0.0481 | 0.368 | -1.26 (inactive) | -0.21 | -1.08 | -0.577 | -1.39 | -0.448 | 0.839 | -0.408 | 0.424 | -0.573 | -0.0941 | 0.449 | -0.26 | 0.381 | 0.0517 | 0.529 | -1.11
COc1ccc([Si](C)(C)[C@H]2[C@H](CCn3cc([C@H](O)c4ccccc4)nn3)O[C@@]3(C(=O)N(Cc4ccc(N5C(=O)c6cccc7cccc5c67)cc4)c4ccccc43)[C@@H]2C)cc1 | 0.93 | 0.0396 | 0.538 | -0.64 (inactive) | 0.324 | -0.509 | -0.775 | -0.617 | -0.858 | -1.13 | 0.0891 | -2.6 | -0.638 | 0.103 | 0.0758 | -0.131 | -0.154 | -0.0065 | 0.112 | 0.0628
Cc1ccc(S[C@]2(C(=O)NCC(F)(F)F)CC(=O)N(Cc3ccccc3C(F)(F)F)[C@@H]2c2ccc(CO)cc2I)cc1 | 1.46 | -0.255 | 0.956 | -0.0164 (inactive) | -1.34 | -1.49 | -1.96 | -1.28 | -1.7 | 0.283 | -0.784 | -0.414 | -2.12 | -0.423 | -0.214 | -0.0944 | 0.0483 | -0.161 | -0.531 | 0.444
